Measured values published in the supplement of paper PMC6555819.

system: PPARg DBDmut:RXRa IVT, anti-PPARg (DBD mutation: PPARg1 K132A/R137A, NR concentration 270 nM, RXRa partner concentration 90 nM); experiment: PBM binding z-score (relative to random genomic background probes); higher = stronger binding; sequences stand for … in GC…GCGATTGACAGCGTAGAATGAAGG
How it was run: (§1)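 The probes on custom Agilent 4×180K protein-binding microarrays were double-stranded, with 34-nt variable regions bearing direct-repeat seeds, single-nucleotide variants, half-site ablations and random human genomic background sequences. Incubation lasted 1 h with ligand-free nuclear receptor dimers in PBS pH 7.4, 2% milk, 0.02% Triton X-100, 1 mM DTT, 0.2 mg/mL BSA and 0.4 mg/ml salmon testes DNA. Antibodies against each partner (one per run) detected bound dimers, and fluorescence scans were regression-normalized. Binding z-scores take the random background probes as reference.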

Row | Sequence | PBM binding z-score
1 | AATACTGGGTCATCGTAGGCCAGAGTACGCACAG | 1.65
2 | CAGCCTAGGTCAGGGCCGGTATAGGAGGAACGTT | -0.778
3 | TAGCCTAGTTCATTGGGCCAGTATAGTACGCATC | -0.38
4 | ATCGAAAGGTCGAAGTGAGTATAGAGAAAGGGAA | 1.1
5 | GCTAGTTGGTCAGTAACAGGTCACACACCGGTCG | -0.131
6 | GCTAGTTGTTCAGTAAAAGGTCACACACCGGTCG | 0.53
7 | CCGACTGAGGCATAAGGTTACCATAAGCCAGCCC | -0.747
8 | GATACAGGGTCAGCTAAAGGCCAGAGTATGGAAA | 0.576
9 | CCGACTGGAGCAAAGGTTACCATACTCAGTACGA | -0.17
10 | CGTCCAAGGTCAGAGAGGTCAGTGGATGCCGAGT | 0.146
11 | ACTAGTTGGTCAGCTGAGGTCACCCACAATTCGG | 0.761
12 | ATCTCTTGGTAAAGTTCAGTGAAAGATCGATAGA | 1.4
13 | CAAACTAGGTCAAGAGGTCGAAGTCCGCTTCCCG | 1.18
14 | TAGTCTAGGTCATGCGGGCCAGTATAGTGTCGGC | 2.08
15 | CCCACTGGGCCAAAGGTCATTGATTCCAATGCTC | 0.334
16 | ACTAGCAGGCCAAGTTTGGGTCACTCTAACAAAG | -0.869
17 | CATACAGGGTCAGCTAGTCCAGAGTAGGGACGGC | 0.656
18 | GCTGCTAGGTCAAATGATGGTCAGCTAAAGCTCG | -0.0492
19 | TGAAAGAGGTTAAAGATCAGGGAACGTGGCGTCG | 0.776
20 | AGAACGAGGGCAATGAATTGATAGCACGGGTGGC | 0.112

Row | Sequence | PBM binding z-score
21 | ATATGTGGGTTACATCCGGGTCATTCAGGCTATG | 2.1
22 | ATACCAGGGTGATCGTGAGGTCGTTGATACTAAC | 0.464
23 | TCTAGCAGGCCAGACGGTCACTCAAGAGGTACGG | -0.226
24 | ACTATTAGTTGAAACGAGGGCAACCGATAGGTTG | 1.09
25 | GCTGCTAGGTCAACTGATAGTCAGCTAAAGCTCG | 0.166
26 | GCTAGCGGGCCATTTGGGTCACTCAATGACGGGC | -0.871
27 | CCGACTGGGGCTTAAGGTTACCATAAGCCAGCCC | -1.39
28 | CGAACGAGGGCATGTGTTGATAGCAAATGCCGAT | 0.15
29 | CAAACTAGGTCAAGGGTCAAAGTCGAGCCAACCA | 6.09
30 | AGAACGAGGGCAATGAGTTGATAGAACGGGTGGC | 0.559
31 | ATCTCTATGTAAAGTTCAGTGAAAGATCGATAGA | 0.912
32 | GCTTGTAGATCAAGGTTAAGAAAGACTAAGCTAA | -0.233
33 | GCTATTAGTTGAAGGGGCAACCGAATGATTCTCG | -0.209
34 | AGTCAAAGTTCACTAGGTACCGTAAGATTCAGCT | 1.07
35 | TAGCCTAGGTCAGATCGGGCCTGTATACGCTATA | -0.328
36 | TCATATAGGTAAAGGTGTAAGTCGAACGATATGA | 1.38
37 | GCGACTGGGGCATCAGCAGGTTACCATAACTTAA | 0.296
38 | GCAGACAGGTGAAACGCAGGTAAATCAGGGTGGC | -0.773
39 | CAAACTAGGTCACCGGAAGGTCAAAGTCCGCATG | 2.7
40 | ACTATTAGTTGACTTAGGGTAACCGATACGACGC | 1.67

system: PPARg DBDmut IVT, anti-PPARg (DBD mutation: PPARg1 K132A/R137A, NR concentration 270 nM); experiment: as above
How it was run: as §1

Row | Sequence | PBM binding z-score
41 | AATACTGGGTCATCGTAGGCCAGAGTACGCACAG | 2.15
42 | CAGCCTAGGTCAGGGCCGGTATAGGAGGAACGTT | -1.19
43 | TAGCCTAGTTCATTGGGCCAGTATAGTACGCATC | -0.291
44 | ATCGAAAGGTCGAAGTGAGTATAGAGAAAGGGAA | 1.1
45 | GCTAGTTGGTCAGTAACAGGTCACACACCGGTCG | 0.285
46 | GCTAGTTGTTCAGTAAAAGGTCACACACCGGTCG | 0.109
47 | CCGACTGAGGCATAAGGTTACCATAAGCCAGCCC | -0.854
48 | GATACAGGGTCAGCTAAAGGCCAGAGTATGGAAA | -0.417
49 | CCGACTGGAGCAAAGGTTACCATACTCAGTACGA | 0.137
50 | CGTCCAAGGTCAGAGAGGTCAGTGGATGCCGAGT | 0.0263
51 | ACTAGTTGGTCAGCTGAGGTCACCCACAATTCGG | 0.737
52 | ATCTCTTGGTAAAGTTCAGTGAAAGATCGATAGA | 1.94
53 | CAAACTAGGTCAAGAGGTCGAAGTCCGCTTCCCG | 0.351
54 | TAGTCTAGGTCATGCGGGCCAGTATAGTGTCGGC | 2.16
55 | CCCACTGGGCCAAAGGTCATTGATTCCAATGCTC | -0.118
56 | ACTAGCAGGCCAAGTTTGGGTCACTCTAACAAAG | -1.06
57 | CATACAGGGTCAGCTAGTCCAGAGTAGGGACGGC | 0.108
58 | GCTGCTAGGTCAAATGATGGTCAGCTAAAGCTCG | -0.751
59 | TGAAAGAGGTTAAAGATCAGGGAACGTGGCGTCG | -0.385
60 | AGAACGAGGGCAATGAATTGATAGCACGGGTGGC | -0.0881

Row | Sequence | PBM binding z-score
61 | ATATGTGGGTTACATCCGGGTCATTCAGGCTATG | 2.31
62 | ATACCAGGGTGATCGTGAGGTCGTTGATACTAAC | 0.118
63 | TCTAGCAGGCCAGACGGTCACTCAAGAGGTACGG | -0.934
64 | ACTATTAGTTGAAACGAGGGCAACCGATAGGTTG | 0.692
65 | GCTGCTAGGTCAACTGATAGTCAGCTAAAGCTCG | -1.36
66 | GCTAGCGGGCCATTTGGGTCACTCAATGACGGGC | -1.28
67 | CCGACTGGGGCTTAAGGTTACCATAAGCCAGCCC | -1.88
68 | CGAACGAGGGCATGTGTTGATAGCAAATGCCGAT | -0.912
69 | CAAACTAGGTCAAGGGTCAAAGTCGAGCCAACCA | 4.1
70 | AGAACGAGGGCAATGAGTTGATAGAACGGGTGGC | -0.194
71 | ATCTCTATGTAAAGTTCAGTGAAAGATCGATAGA | 1.04
72 | GCTTGTAGATCAAGGTTAAGAAAGACTAAGCTAA | 0.273
73 | GCTATTAGTTGAAGGGGCAACCGAATGATTCTCG | 0.191
74 | AGTCAAAGTTCACTAGGTACCGTAAGATTCAGCT | 0.221
75 | TAGCCTAGGTCAGATCGGGCCTGTATACGCTATA | 0.156
76 | TCATATAGGTAAAGGTGTAAGTCGAACGATATGA | 0.989
77 | GCGACTGGGGCATCAGCAGGTTACCATAACTTAA | -0.965
78 | GCAGACAGGTGAAACGCAGGTAAATCAGGGTGGC | -1.02
79 | CAAACTAGGTCACCGGAAGGTCAAAGTCCGCATG | 2.01
80 | ACTATTAGTTGACTTAGGGTAACCGATACGACGC | 1.36
